# Data as given in ChEMBL document CHEMBL1157539, “Thousands of chemical starting points for antimalarial lead identification” (Nature, 2010).
# Test system: Plasmodium falciparum
# Experiment: GSK_TCMDC: Inhibition of Plasmodium falciparum 3D7 in whole red blood cells, using parasite LDH activity as an index of growth. Test compounds present at 2uM
# Type: functional
row,Compound,Inhibition [%]
1,COc1cc(CCNc2nc(NCc3ccccc3-c3ccccc3)nc(N3CCC(N)CC3)n2)ccc1O.O=C(O)C(F)(F)F,100
2,CN(c1ccc2c(c1)nc(NCc1ccc(F)cc1)n2C)c1ccnc(Nc2ccc(CS(C)(=O)=O)cc2)n1.Cl,97
3,COc1ccc2c(=NN=Cc3cccc(Cl)c3)cc(C)[nH]c2c1,100
4,Cc1cccc(C)c1CNc1ccnc2cc(C#N)ccc12.Cl,100
5,COc1cc2ncnc(NCCc3ccccc3Cl)c2cc1OC,88
6,CCN(CC)CCN(Cc1ccc(-c2ccc(Br)cc2)cc1)C(=O)Cn1c(CCc2cccc(F)c2F)nc(=O)c2ccccc21.O=C(O)C(O)C(O)C(=O)O,98
7,Cc1cccc2nc(-c3ccc(-c4cccc(CNCc5ccc(CN)cc5)c4)s3)[nH]c12.O=C(O)C(F)(F)F,99
8,CC(=O)Nc1nc(C(=O)Nc2ccc(-c3cccc(-c4nc5cc(F)ccc5[nH]4)c3)cc2)cs1,94
9,Cc1cc(Br)cnc1CCCCNc1cc(=O)c2ccccc2[nH]1.Cl,91
10,O=C(O)C(F)(F)F.c1ccc2c(c1)CN(Cc1cc3ccccc3[nH]1)CC1(CCN(Cc3c[nH]c4cnccc34)CC1)O2,100
11,O=C(Nc1ccc2ccccc2c1)c1ccc(CN2CCC(Cc3ccccc3)CC2)cc1,95
12,Cc1ccc(Cl)cc1N1CCN(CCCNC(=O)C2CCN(c3nc4ccccc4[nH]3)CC2)CC1,88
13,O=C(O)C(F)(F)F.O=C1CCCN1CCCNCc1ccc(-c2cccc(-c3nc4cc(C(F)(F)F)ccc4[nH]3)c2)cc1,100
14,CCOC(=O)/C(=N\OC(C(=O)OC(C)(C)C)c1ccccc1)c1csc(NC(c2ccccc2)(c2ccccc2)c2ccccc2)n1 (stereo not given),89
15,N#Cc1cccc(NC(=O)Nc2ccc(CC(=O)N3CCc4cc(Cl)c(N5CCN(C/C=C/c6ccccc6)CC5)cc43)cc2)c1,91
16,CN1CCCc2ccc(NC(=O)Nc3ccc(Cl)c(Cl)c3)cc2C1,89
17,CS(=O)(=O)N1CC2(CCN(CCC(NC(=O)Nc3ccccc3)c3ccc(Cl)c(Cl)c3)CC2)c2ccccc21 (stereo not given),99
18,COc1ccc2cc(-c3nc(-c4c(Cl)cccc4Cl)[nH]c3-c3ccnc(NCCC4CCCN4C)c3)ccc2c1.O=C(O)C(F)(F)F (stereo not given),100
19,CNC(=O)c1ccc2nc(C3CC3)n(CC3CCN(S(=O)(=O)c4cccc(Cl)c4)CC3)c2c1.O=C(O)C(F)(F)F,100
20,O=C(Nc1cccc(CN2CCCN(Cc3ccc(F)cc3)CC2)c1)c1ccc(Cl)c(Cl)c1.O=C(O)C(F)(F)F,95

row,Compound,Inhibition [%]
1,CCCOc1cc(OCCC)cc(-c2cc(=O)c3ccccc3[nH]2)c1,99
2,CC(=O)N(C)c1cccc(C(=O)Nc2cccc(-c3ccc(-c4nc5cc(C(F)(F)F)ccc5[nH]4)cc3)c2)c1,90
3,Cc1ccc2nc(C)cc(Nc3ccccc3O)c2c1.Cl,96
4,c1ccc(CNc2nc(NCCc3c[nH]cn3)nc(N3CCCC4CCCCC43)n2)cc1 (stereo not given),98
5,N#Cc1ccc(N2CCN(Cc3cccc(-c4cccc(-c5nc6cc(C(F)(F)F)ccc6[nH]5)c4)c3)CC2)nc1.O=C(O)C(F)(F)F,99
6,Cc1nc(N)nc(N)c1-c1cccc(Cl)c1,88
7,O=C(Cc1ccc(NC(=O)c2ccc(O)c(-c3ccc(Cl)c(Cl)c3)c2)cc1)NCCc1ccc(Cl)c(Cl)c1,99
8,CS(=O)(=O)N1CC2(CCN(CCC(NC(=O)/C=C/c3ccccc3)c3ccc(Cl)c(Cl)c3)CC2)c2ccccc21 (stereo not given),97
9,O=S(=O)(c1c(Cl)cc(Cl)cc1Cl)N1CCCCC(c2ccc(Cl)cc2)=N1,95
10,O=C(O)C(F)(F)F.c1ccc(CCNc2ccnc(Nc3ccc4[nH]nnc4c3)n2)cc1,100
11,CS(=O)(=O)NCCCNCc1ccc(-c2ccc(-c3nc4cc(F)ccc4[nH]3)s2)cc1.O=C(O)C(F)(F)F,95
12,COc1cccc(C(=O)NCCc2cccc(Cl)c2)c1OCc1ccccc1,85
13,CC(=O)Oc1cc(C)ccc1C1CCN(CCCCNC(=O)c2ccc(-c3ccc(C(F)(F)F)cc3)cc2)CC1,100
14,Cc1ccccc1Nc1nc(NCCCO)c2ccccc2n1.Cl,83
15,COc1cc(C(=O)N2CCN(C(C)C)CC2)ccc1CN(C)CCCN1CCN(c2cccc(Cl)c2Cl)CC1.Cl,100
16,CCOC(=O)NCC(=O)Nc1cccc(-c2cccc(-c3nc4cccc(C)c4[nH]3)c2)c1,88
17,Cc1nnsc1C(=O)Nc1cccc(-c2ccc(-c3nc4cccc(C)c4[nH]3)s2)c1,100
18,c1ccc(CCNc2ncnc3c2[nH]c2ccccc23)cc1,95
19,CCOc1cc(C=Cc2nc(O)c3ccccc3n2)cc(Cl)c1O,83
20,CN(C)CCCOc1ccc(CCNCc2cccc(Oc3ccc(Cl)cc3)c2)cc1.O=C(O)C(F)(F)F,94
